In article PMC7862700, “An all-to-all approach to the identification of sequence-specific readers for epigenetic DNA modifications on cytosine” one finds binding signal data, which are given here for 7 sequences.

Common to all, as to assay: DAPPL (digital affinity profiling via proximity ligation, sequencing); 10 mM Tris-HCl pH 7.5, 50 mM NaCl, 1 mM DTT, 4% glycerol, room temperature, 30 min; GST-TFs on glutathione beads, 16-mer random dsDNA library, 0.1% formaldehyde crosslink after washing; high values mean tight binding
Holding throughout (details): protein: recombinant; tags: N-terminal GST; dsDNA, one strand shown

In test [1] the target is T1, FLI1 (Homo sapiens, UniProt Q01543 1-452).
T1 sequence: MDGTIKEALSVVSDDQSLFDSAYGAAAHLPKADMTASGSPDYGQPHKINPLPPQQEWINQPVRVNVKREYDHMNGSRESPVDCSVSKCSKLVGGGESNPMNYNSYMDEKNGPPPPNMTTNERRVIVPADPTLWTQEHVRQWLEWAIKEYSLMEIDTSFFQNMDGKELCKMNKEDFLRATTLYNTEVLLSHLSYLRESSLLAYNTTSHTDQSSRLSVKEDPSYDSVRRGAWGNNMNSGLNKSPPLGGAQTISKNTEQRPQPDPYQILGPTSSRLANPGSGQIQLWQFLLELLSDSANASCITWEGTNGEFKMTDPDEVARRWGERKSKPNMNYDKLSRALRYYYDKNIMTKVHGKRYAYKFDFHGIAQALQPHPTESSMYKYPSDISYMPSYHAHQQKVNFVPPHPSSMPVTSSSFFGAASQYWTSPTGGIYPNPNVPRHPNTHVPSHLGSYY
The procedure, abridged:
(§1)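 After expression in yeast as GST fusions, human transcription factors were bound to glutathione beads, DNA-barcoded and mixed with a tag-only sample. The pools were incubated with 200 nmole of a 16-mer random double-stranded DNA library in Tris/NaCl/DTT/glycerol buffer (30 min, room temperature), washed and crosslinked with 0.1% formaldehyde. Proximity ligation with BsaI/T4 ligase ran for 1 h at 37 °C, before PCR amplification and sequencing on an Illumina NextSeq500. Binding signal is a hexamer's read frequency for a factor divided by its frequency for the tag-only sample.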

Test [2] concerns the target T2, ELK1 (Homo sapiens, UniProt P19419 1-428).
T2 sequence: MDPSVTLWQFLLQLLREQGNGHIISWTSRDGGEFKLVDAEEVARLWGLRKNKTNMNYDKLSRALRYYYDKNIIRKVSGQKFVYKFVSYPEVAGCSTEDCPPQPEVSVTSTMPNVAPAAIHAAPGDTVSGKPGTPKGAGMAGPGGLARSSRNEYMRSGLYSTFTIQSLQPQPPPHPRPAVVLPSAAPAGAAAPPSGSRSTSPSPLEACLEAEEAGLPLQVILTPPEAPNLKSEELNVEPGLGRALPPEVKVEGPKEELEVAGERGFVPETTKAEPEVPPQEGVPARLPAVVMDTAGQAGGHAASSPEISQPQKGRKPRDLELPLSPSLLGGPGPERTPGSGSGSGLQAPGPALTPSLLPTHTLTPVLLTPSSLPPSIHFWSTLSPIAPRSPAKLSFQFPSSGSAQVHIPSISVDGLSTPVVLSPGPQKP
The method in brief:
as §1

Test [3] addresses T3, GABPA (Homo sapiens, UniProt Q06546 1-454).
T3 sequence: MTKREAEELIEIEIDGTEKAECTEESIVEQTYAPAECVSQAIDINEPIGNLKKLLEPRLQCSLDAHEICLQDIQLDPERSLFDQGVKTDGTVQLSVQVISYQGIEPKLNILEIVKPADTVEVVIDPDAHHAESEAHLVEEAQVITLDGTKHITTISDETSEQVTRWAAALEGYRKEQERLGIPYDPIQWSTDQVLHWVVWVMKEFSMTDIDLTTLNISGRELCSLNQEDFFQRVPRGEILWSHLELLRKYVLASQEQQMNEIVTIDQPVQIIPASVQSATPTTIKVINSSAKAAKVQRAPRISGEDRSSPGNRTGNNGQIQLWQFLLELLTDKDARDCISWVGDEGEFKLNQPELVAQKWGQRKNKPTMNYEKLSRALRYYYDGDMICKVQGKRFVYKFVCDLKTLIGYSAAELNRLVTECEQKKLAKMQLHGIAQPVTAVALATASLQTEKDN
The method in brief:
as §1

In test [4] the target is T4, ERG (Homo sapiens, UniProt P11308 1-479).
T4 sequence: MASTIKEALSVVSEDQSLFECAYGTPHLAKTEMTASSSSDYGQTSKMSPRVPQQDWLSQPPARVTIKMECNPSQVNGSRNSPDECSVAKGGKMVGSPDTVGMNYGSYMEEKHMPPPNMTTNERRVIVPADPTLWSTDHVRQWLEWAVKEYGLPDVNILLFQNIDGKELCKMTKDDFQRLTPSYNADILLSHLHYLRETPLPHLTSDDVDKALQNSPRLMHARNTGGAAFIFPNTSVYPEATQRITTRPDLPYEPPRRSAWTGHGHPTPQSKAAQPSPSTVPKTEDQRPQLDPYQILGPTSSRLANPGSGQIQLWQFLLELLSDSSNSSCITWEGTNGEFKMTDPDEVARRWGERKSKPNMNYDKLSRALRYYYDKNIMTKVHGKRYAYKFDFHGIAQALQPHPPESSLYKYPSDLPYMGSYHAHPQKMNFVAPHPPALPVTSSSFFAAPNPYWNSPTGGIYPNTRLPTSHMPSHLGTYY
The procedure, abridged:
as §1

For test [5], the target named is ELF1 (Homo sapiens, UniProt P32519 1-619). The method in brief: as §1
Sequence of ELF1 (P32519 whole entry): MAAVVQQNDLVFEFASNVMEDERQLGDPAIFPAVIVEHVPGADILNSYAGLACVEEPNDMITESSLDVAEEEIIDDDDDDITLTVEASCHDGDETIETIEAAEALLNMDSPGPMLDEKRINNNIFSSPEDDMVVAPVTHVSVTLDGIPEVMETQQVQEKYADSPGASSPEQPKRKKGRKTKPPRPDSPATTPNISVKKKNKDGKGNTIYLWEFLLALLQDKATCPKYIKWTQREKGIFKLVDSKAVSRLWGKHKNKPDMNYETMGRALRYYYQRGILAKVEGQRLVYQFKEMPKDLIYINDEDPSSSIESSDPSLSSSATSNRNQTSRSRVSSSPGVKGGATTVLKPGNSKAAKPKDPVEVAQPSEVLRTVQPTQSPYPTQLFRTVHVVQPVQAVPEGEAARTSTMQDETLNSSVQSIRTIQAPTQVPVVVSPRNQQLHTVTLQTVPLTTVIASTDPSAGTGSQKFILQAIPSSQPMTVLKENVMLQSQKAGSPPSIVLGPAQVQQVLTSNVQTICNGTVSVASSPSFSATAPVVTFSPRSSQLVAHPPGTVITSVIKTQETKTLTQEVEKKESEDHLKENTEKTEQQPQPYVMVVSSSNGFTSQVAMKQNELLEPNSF
Test [6] addresses T5, EHF (Homo sapiens, UniProt Q9NZC4 1-300).
T5 sequence: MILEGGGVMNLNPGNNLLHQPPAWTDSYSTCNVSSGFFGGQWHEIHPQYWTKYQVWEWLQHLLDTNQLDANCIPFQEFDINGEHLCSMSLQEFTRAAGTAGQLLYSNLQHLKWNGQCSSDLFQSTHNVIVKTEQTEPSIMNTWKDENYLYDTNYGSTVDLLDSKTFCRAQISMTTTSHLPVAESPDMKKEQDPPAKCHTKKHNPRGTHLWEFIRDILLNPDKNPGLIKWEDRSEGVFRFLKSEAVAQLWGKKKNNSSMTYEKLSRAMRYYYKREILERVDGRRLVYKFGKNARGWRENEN
The procedure, abridged: as §1

The target in test [7] is SPI1 (Homo sapiens, UniProt P17947 1-270). The procedure, abridged: as §1
Test [8] concerns the target SPIB (Homo sapiens, UniProt Q01892 1-262). The method in brief: as §1
In test [9] the target is T6, ELK3 (Homo sapiens, UniProt P41970 1-407).
T6 sequence: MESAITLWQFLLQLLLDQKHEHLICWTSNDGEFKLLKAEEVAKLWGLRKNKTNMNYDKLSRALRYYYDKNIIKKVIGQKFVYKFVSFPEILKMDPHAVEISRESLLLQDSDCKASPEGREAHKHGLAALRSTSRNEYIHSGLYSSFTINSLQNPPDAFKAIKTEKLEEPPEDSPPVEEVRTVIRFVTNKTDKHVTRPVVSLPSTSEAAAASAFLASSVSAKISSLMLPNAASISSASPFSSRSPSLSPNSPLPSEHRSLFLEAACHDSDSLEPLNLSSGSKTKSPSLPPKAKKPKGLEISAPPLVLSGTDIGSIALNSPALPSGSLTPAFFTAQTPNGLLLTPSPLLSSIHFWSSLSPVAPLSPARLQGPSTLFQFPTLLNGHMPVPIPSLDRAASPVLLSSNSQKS
The method in brief:
as §1

Sequence of SPIB (Q01892 whole entry): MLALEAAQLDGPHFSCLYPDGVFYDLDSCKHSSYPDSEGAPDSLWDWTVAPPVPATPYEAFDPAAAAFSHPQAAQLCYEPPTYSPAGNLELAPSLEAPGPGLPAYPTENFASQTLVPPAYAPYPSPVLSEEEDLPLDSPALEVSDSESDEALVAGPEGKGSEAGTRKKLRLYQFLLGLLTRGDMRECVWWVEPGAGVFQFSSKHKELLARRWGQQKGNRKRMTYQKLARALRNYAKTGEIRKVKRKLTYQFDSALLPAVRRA

Turning to CCTGCG, the binding signal in test [1] was 1.27 fold enrichment (6-mer frequency, TF over GST control); in test [2], 1.34 fold enrichment (6-mer frequency, TF over GST control); in [3], 1.39 fold enrichment (6-mer frequency, TF over GST control); in test [4], 1.27 fold enrichment (6-mer frequency, TF over GST control); in test [5], 1.38 fold enrichment (6-mer frequency, TF over GST control); in test [6], 1.31 fold enrichment (6-mer frequency, TF over GST control). Also, the binding signal in [7] is 1.23 fold enrichment (6-mer frequency, TF over GST control); in test [8] it was 1.35 fold enrichment (6-mer frequency, TF over GST control); in [9], 1.22 fold enrichment (6-mer frequency, TF over GST control).
As to GGTACT, the binding signal is 1.25 fold enrichment (6-mer frequency, TF over GST control) in test [1]; 1.21 fold enrichment (6-mer frequency, TF over GST control) in test [2]; 1.31 fold enrichment (6-mer frequency, TF over GST control) in test [3]; 1.24 fold enrichment (6-mer frequency, TF over GST control) in test [4]; 1.32 fold enrichment (6-mer frequency, TF over GST control) in test [5]; 1.25 fold enrichment (6-mer frequency, TF over GST control) in test [6]. The binding signal in [7] was 1.19 fold enrichment (6-mer frequency, TF over GST control); in test [8], 1.15 fold enrichment (6-mer frequency, TF over GST control); in [9], 1.35 fold enrichment (6-mer frequency, TF over GST control).
TCCGGG: the binding signal in test [1] is 1.54 fold enrichment (6-mer frequency, TF over GST control); in test [2] it was 1.55 fold enrichment (6-mer frequency, TF over GST control); in [3] it was 1.35 fold enrichment (6-mer frequency, TF over GST control); in test [4] it was 1.56 fold enrichment (6-mer frequency, TF over GST control); in test [5], 1.48 fold enrichment (6-mer frequency, TF over GST control); in [6], 1.48 fold enrichment (6-mer frequency, TF over GST control). The binding signal in test [7] is 1.4 fold enrichment (6-mer frequency, TF over GST control); in test [8], 1.65 fold enrichment (6-mer frequency, TF over GST control); in test [9], 1.46 fold enrichment (6-mer frequency, TF over GST control).
For CGTATG, the binding signal is 1.1 fold enrichment (6-mer frequency, TF over GST control) in test [1]; 1.1 fold enrichment (6-mer frequency, TF over GST control) in [2]; 1.08 fold enrichment (6-mer frequency, TF over GST control) in test [3]; 1.03 fold enrichment (6-mer frequency, TF over GST control) in test [4]; 1.1 fold enrichment (6-mer frequency, TF over GST control) in test [5]; 1.1 fold enrichment (6-mer frequency, TF over GST control) in test [6]. For the same sequence, the binding signal in [7] was 1.07 fold enrichment (6-mer frequency, TF over GST control); in test [8], 1.09 fold enrichment (6-mer frequency, TF over GST control); in test [9], 1.13 fold enrichment (6-mer frequency, TF over GST control).
As for TGTTCA, the binding signal in test [1] is 1.11 fold enrichment (6-mer frequency, TF over GST control); in test [2] it was 1.31 fold enrichment (6-mer frequency, TF over GST control); in test [3], 1.21 fold enrichment (6-mer frequency, TF over GST control); in [4], 1.19 fold enrichment (6-mer frequency, TF over GST control); in test [5], 1.18 fold enrichment (6-mer frequency, TF over GST control); in test [6], 1.23 fold enrichment (6-mer frequency, TF over GST control). The binding signal in [7] is 1.3 fold enrichment (6-mer frequency, TF over GST control); in [8], 1.17 fold enrichment (6-mer frequency, TF over GST control); in test [9], 1.37 fold enrichment (6-mer frequency, TF over GST control).
With CCTCGG, the binding signal in test [1] was 1.2 fold enrichment (6-mer frequency, TF over GST control); in [2], 1.17 fold enrichment (6-mer frequency, TF over GST control); in test [3] it was 1.2 fold enrichment (6-mer frequency, TF over GST control); in test [4], 1.2 fold enrichment (6-mer frequency, TF over GST control); in test [5], 1.24 fold enrichment (6-mer frequency, TF over GST control); in [6], 1.33 fold enrichment (6-mer frequency, TF over GST control). Moreover, the binding signal in [7] is 1.14 fold enrichment (6-mer frequency, TF over GST control); in test [8], 1.15 fold enrichment (6-mer frequency, TF over GST control); in test [9], 1.05 fold enrichment (6-mer frequency, TF over GST control).
In the case of ATCATA, the binding signal is 1.07 fold enrichment (6-mer frequency, TF over GST control) in test [1]; 1.06 fold enrichment (6-mer frequency, TF over GST control) in [2]; 1.16 fold enrichment (6-mer frequency, TF over GST control) in test [3]; 1.05 fold enrichment (6-mer frequency, TF over GST control) in test [4]; 1.12 fold enrichment (6-mer frequency, TF over GST control) in test [5]; 1.03 fold enrichment (6-mer frequency, TF over GST control) in [6]. Moreover, the binding signal in [7] was 1.05 fold enrichment (6-mer frequency, TF over GST control); in test [8], 1.18 fold enrichment (6-mer frequency, TF over GST control); in test [9], 1.09 fold enrichment (6-mer frequency, TF over GST control).
